Test results taken from PubChem BioAssay AID1159580 (chemical genetic matrix, 2015).
Screen size: about 5,500 compounds; about 2,000 (36%) were called active. Another 18% or so got no clear call; they are omitted. Rule as the data show it: active = normalized growth mostly below about 0.91 (no sharp cut-off); inconclusive = no clear call, values can overlap the other calls; inactive = mostly above about 0.92. The list shows a part of the results.

Assay: chemical genetic growth profiling, strain panel (AID 1159580);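 also: tested at 20 µM; growth read once vehicle control cultures reached saturation at 30 °C; 1 = growth at the plate median or of vehicle wells; lower values mean less growth of the strain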
Settings: growth OD

Measured: normalized growth

COc1ccc(-c2cc(C(F)F)nn2-c2ccc(S(N)(=O)=O)cc2)cc1F
inactive: S. cerevisiae deletion strains, locus YJR075W, strain HOC1, stronger effect = lower value 1.01 | S. cerevisiae deletion strains, locus YKL009W, strain mrt4, stronger effect = lower value 1.02 | S. cerevisiae deletion strains, locus YKL068W, stronger effect = lower value 1 | S. cerevisiae deletion strains, locus YKL085W, strain MDH1 (second series), stronger effect = lower value 1 | S. cerevisiae deletion strains, locus YKL085W, strain MDH1, stronger effect = lower value 1 | S. cerevisiae deletion strains, locus YKL160W, strain elf1, stronger effect = lower value 0.995 | S. cerevisiae deletion strains, locus YKL190W, strain CNB1, stronger effect = lower value 1 | S. cerevisiae deletion strains, locus YKR001C, strain vps1, stronger effect = lower value 1.01 | S. cerevisiae deletion strains, locus YKR026C, strain gcn3, stronger effect = lower value 1 | S. cerevisiae deletion strains, locus YKR091W, strain srl3, stronger effect = lower value 1.01 | S. cerevisiae deletion strains, locus YLL001W, strain dnm1, stronger effect = lower value 0.994 | S. cerevisiae deletion strains, locus YLL026W, stronger effect = lower value 1 | S. cerevisiae deletion strains, locus YLL041C, strain sdh2, stronger effect = lower value 1.01 | S. cerevisiae deletion strains, locus YLR027C, strain aat2, stronger effect = lower value 1 | S. cerevisiae deletion strains, locus YLR039C, strain RIC1, stronger effect = lower value 1.01 | S. cerevisiae deletion strains, locus YLR058C, strain SHM2, stronger effect = lower value 1.01 | S. cerevisiae deletion strains, locus YLR102C, strain apc9, stronger effect = lower value 1.01 | S. cerevisiae deletion strains, locus YLR113W, strain HOG1, stronger effect = lower value 1.05 | S. cerevisiae deletion strains, locus YLR221C, strain rsa3, stronger effect = lower value 1 | S. cerevisiae deletion strains, locus YLR258W, strain gsy2, stronger effect = lower value 1.01 | S. cerevisiae deletion strains, locus YLR262C, strain YPT6 (second series), stronger effect = lower value 1.01 | S. cerevisiae deletion strains, locus YLR262C, strain YPT6, stronger effect = lower value 0.992 | S. cerevisiae deletion strains, locus YLR268W, strain sec22, stronger effect = lower value 0.992 | S. cerevisiae deletion strains, locus YLR320W, strain mms22, stronger effect = lower value 0.962 | S. cerevisiae deletion strains, locus YLR330W, strain CHS5, stronger effect = lower value 1.01 | S. cerevisiae deletion strains, locus YLR342W, strain FKS1 (second series), stronger effect = lower value 1.08 | S. cerevisiae deletion strains, locus YLR342W, strain FKS1, stronger effect = lower value 0.991 | S. cerevisiae deletion strains, locus YLR357W, strain rsc2, stronger effect = lower value 0.995 | S. cerevisiae deletion strains, locus YLR370C, strain arc18, stronger effect = lower value 1.02 | S. cerevisiae deletion strains, locus YLR371W, strain rom2, stronger effect = lower value 1.03 | S. cerevisiae deletion strains, locus YLR384C, strain iki3, stronger effect = lower value 1 | S. cerevisiae deletion strains, locus YLR418C, strain cdc73, stronger effect = lower value 0.951 | S. cerevisiae deletion strains, locus YML016C, strain PPZ1, stronger effect = lower value 1 | S. cerevisiae deletion strains, locus YML032C, strain rad52, stronger effect = lower value 1.05 | S. cerevisiae deletion strains, locus YML120C, strain ndi1, stronger effect = lower value 0.999 | S. cerevisiae deletion strains, locus YML124C, strain tub3, stronger effect = lower value 1.01 | S. cerevisiae deletion strains, locus YMR058W, strain fet3, stronger effect = lower value 0.995 | S. cerevisiae deletion strains, locus YMR078C, strain ctf18, stronger effect = lower value 1.02 | S. cerevisiae deletion strains, locus YMR125W, strain sto1, stronger effect = lower value 1.02 | S. cerevisiae deletion strains, locus YMR129W, stronger effect = lower value 1.01 | S. cerevisiae deletion strains, locus YMR205C, strain PFK2, stronger effect = lower value 0.976 | S. cerevisiae deletion strains, locus YMR223W, strain ubp8, stronger effect = lower value 1.04 | S. cerevisiae deletion strains, locus YMR231W, strain pep5, stronger effect = lower value 1 | S. cerevisiae deletion strains, locus YMR263W, strain SAP30, stronger effect = lower value 0.996 | S. cerevisiae deletion strains, locus YMR307W, strain GAS1, stronger effect = lower value 1.04 | S. cerevisiae deletion strains, locus YNL067W, strain RPL9B, stronger effect = lower value 0.996 | S. cerevisiae deletion strains, locus YNL071W, strain lat1, stronger effect = lower value 0.996 | S. cerevisiae deletion strains, locus YNL128W, strain TEP1, stronger effect = lower value 1 | S. cerevisiae deletion strains, locus YNL153C, strain GIM3, stronger effect = lower value 0.982 | S. cerevisiae deletion strains, locus YNL183C, strain NPR1, stronger effect = lower value 1 | S. cerevisiae deletion strains, locus YNL209W, strain ssb2, stronger effect = lower value 1.01 | S. cerevisiae deletion strains, locus YNL233W, strain BNI4, stronger effect = lower value 1.01 | S. cerevisiae deletion strains, locus YNL248C, strain rpa49, stronger effect = lower value 0.996 | S. cerevisiae deletion strains, locus YNL250W, strain rad50, stronger effect = lower value 1.02 | S. cerevisiae deletion strains, locus YNL271C, strain bni1, stronger effect = lower value 1.02 | S. cerevisiae deletion strains, locus YNL298W, strain CLA4, stronger effect = lower value 1.02 | S. cerevisiae deletion strains, locus YNL307C, strain MCK1, stronger effect = lower value 1.03 | S. cerevisiae deletion strains, locus YNL322C, strain KRE1 (second series), stronger effect = lower value 1 | S. cerevisiae deletion strains, locus YNL322C, strain KRE1, stronger effect = lower value 1 | S. cerevisiae deletion strains, locus YNR049C, strain mso1, stronger effect = lower value 1.01 | S. cerevisiae deletion strains, locus YNR052C, strain pop2, stronger effect = lower value 1.03 | S. cerevisiae deletion strains, locus YOL006C, strain TOP1, stronger effect = lower value 1.02 | S. cerevisiae deletion strains, locus YOL012C, strain htz1 1.3 | S. cerevisiae deletion strains, locus YOL147C, strain pex11, stronger effect = lower value 1.01 | S. cerevisiae deletion strains, locus YOR001W, strain rrp6, stronger effect = lower value 1.01 | S. cerevisiae deletion strains, locus YOR061W, strain CKA2, stronger effect = lower value 1 | S. cerevisiae deletion strains, locus YOR069W, strain VPS5, stronger effect = lower value 1 | S. cerevisiae deletion strains, locus YOR070C, strain gyp1, stronger effect = lower value 1 | S. cerevisiae deletion strains, locus YOR080W, strain dia2, stronger effect = lower value 0.99 | S. cerevisiae deletion strains, locus YOR083W, strain WHI5, stronger effect = lower value 0.989 | S. cerevisiae deletion strains, locus YOR106W, strain vam3, stronger effect = lower value 0.993 | S. cerevisiae deletion strains, locus YOR136W, strain idh2, stronger effect = lower value 1.02 | S. cerevisiae deletion strains, locus YOR144C, strain elg1, stronger effect = lower value 1.01 | S. cerevisiae deletion strains, locus YOR184W, strain ser1, stronger effect = lower value 1.05 | S. cerevisiae deletion strains, locus YOR231W, strain MKK1, stronger effect = lower value 1.04 | S. cerevisiae deletion strains, locus YOR265W, strain rbl2, stronger effect = lower value 1.01 | S. cerevisiae deletion strains, locus YOR270C, strain vph1, stronger effect = lower value 0.976 | S. cerevisiae deletion strains, locus YOR290C, strain snf2, stronger effect = lower value 1.01 | S. cerevisiae deletion strains, locus YOR316C, strain cot1, stronger effect = lower value 1.01 | S. cerevisiae deletion strains, locus YPL051W, strain arl3, stronger effect = lower value 0.991 | S. cerevisiae deletion strains, locus YPL055C, strain LGE1, stronger effect = lower value 0.97 | S. cerevisiae deletion strains, locus YPL078C, strain atp4, stronger effect = lower value 0.998 | S. cerevisiae deletion strains, locus YPL106C, strain sse1, stronger effect = lower value 0.993 | S. cerevisiae deletion strains, locus YPL240C, strain hsp82, stronger effect = lower value 0.99 | S. cerevisiae deletion strains, locus YPL241C, strain CIN2, stronger effect = lower value 0.999 | S. cerevisiae deletion strains, locus YPL256C, strain CLN2, stronger effect = lower value 1.09 | S. cerevisiae deletion strains, locus YPR119W, strain clb2, stronger effect = lower value 1 | S. cerevisiae deletion strains, locus YPR141C, strain kar3, stronger effect = lower value 1.01 | S. cerevisiae deletion strains, locus YPR163C, strain tif3, stronger effect = lower value 1 | S. cerevisiae deletion strains, locus YPR167C, strain met16, stronger effect = lower value 1.01 | S. cerevisiae deletion strains, strain wtn01, stronger effect = lower value 1.02 | S. cerevisiae strains, strain wild type, stronger effect = lower value 1.01
